Records with an inconclusive call do not appear. Active and inactive are the calls of the source. Unless noted, the call rests on the fitted dose curve; in most records, active means well fitted curve in the direction sought with a large enough effect in the repeat runs; inconclusive means weak or mixed curves; inactive means no such curve, though single readings can be large; an effect the other way counts as inactive or inconclusive.
Columns and labels:
[1] = A CellTox Green Cytotoxicity Assay to monitor cytotoxicity in HepG2 cells - 8 hour (AID 1224890); further: nearly all actives have a fitted effect of over 45% in size
Procedure, shortened: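 HepG2 cells, 600/well, preincubated 5 h with CellTox Green dye, then exposed to Tox21 compounds in DMSO at 37 C for up to 40 h. Dead-cell DNA fluorescence read at the indicated time point.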

[2] = qHTS assay to identify small molecule HDAC inhibitors (AID 1259364); further: nearly all actives have a fitted effect of over 45% in size; further: potency means the concentration at half of the fitted maximal effect
Procedure, shortened: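 Wild-type HCT-116 cells, plated overnight at 37 C, exposed to compounds 2 hr at 37 C; luminogenic HDAC-Glo substrate then added 30 min at room temperature. Luminescence reports relative endogenous class I/II HDAC activity.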

[3] = qHTS assay to identify small molecule HDAC inhibitors - cell viability counter screen (AID 1259365); further: series mostly up to about 92 µM; nearly all actives have a fitted effect of over 50% in size
Procedure, shortened: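 CellTiter-Glo luminescence (30 min, room temperature) reported viability after a 2 h compound exposure at 37 C. Cells: wild-type HCT-116, 1,500 per well, seeded the night before.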

[4] = qHTS assay to identify small molecule agonists of the sonic hedgehog signaling (Shh) pathway - cell viability counter screen (AID 1259366); further: nearly all actives have a fitted effect of over 50% in size; further: potency means the concentration at half of the fitted maximal effect
Procedure, shortened: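 Cytotoxicity counter screen: CellTiter-Fluor reagent added after 23 h compound exposure, then 1 h at 37C and fluorescence read. Cells were 3T3 Gli1-Luc, seeded 2,000 per well and dosed 4 h post-plating.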

[5] = target: Estrogen receptor (Homo sapiens) (UniProt P03372); experiment: qHTS assay to identify small molecule antagonists of the estrogen receptor alpha (ER-alpha) signaling pathway using the BG1 cell line in the presence of 0.1 nM 17-beta-estradiol (AID 1259244); further: nearly all actives have a fitted effect of over 50% in size; further: potency means the concentration at half of the fitted maximal effect
Procedure, shortened: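 VM7Luc4E2 cells (endogenous full-length ER-alpha, 4×ERE-luciferase), kept 5 days in phenol red-free, charcoal-stripped FBS medium; 4,000 cells/well. Compounds added with 0.1 nM (final) 17beta-estradiol, 22 hr at 37C; luminescence read with ONE-Glo after 30 min.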

[6] = qHTS assay to identify small molecule antagonists of the sonic hedgehog signaling (Shh) pathway - cell viability counter screen (AID 1259367); further: nearly all actives have a fitted effect of over 55% in size
Procedure, shortened: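 Using CellTiter-Fluor, viability of Gli1-Luc reporter 3T3 cells is read by fluorescence in the wells used for the Shh luciferase assay. Treatment lasts 23 hr with conditioned medium, then reagent 1 hr at 37C.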

[7] = qHTS assay to identify small molecule antagonists of the androgen receptor (AR) signaling pathway using the MDA cell line in the presence of 0.5 nM R1881 - cell viability counter screen (AID 1259242); further: nearly all actives have a fitted effect of over 45% in size
Procedure, shortened: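 MDA-kb2 cells (MMTV-luciferase, AR/GR responsive) were treated with compounds plus 0.5 nM R1881 (final) for 16 hr at 37C, 0% CO2. Viability was then read in the same wells as live-cell protease fluorescence (CellTiter-Fluor, 30 min).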

[8] = qHTS assay to identify small molecule phospholipidosis (PLD) inducers (AID 1259344; active means well fitted curve in the direction sought with a large enough effect; an effect the other way counts as inactive or inconclusive)
Procedure, shortened: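 Fluorescent phospholipid staining (LipidTOX Red) measured by automated microscopy in fixed HepG2 cells after 24 h treatment; nuclei counterstained with Hoechst 33342; amiodarone as reference inducer.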

[9] = qHTS assay to identify small molecule antagonists of the estrogen receptor alpha (ER-alpha) signaling pathway using the BG1 cell line in the presence of 0.1 nM 17-beta-estradiol - cell viability counter screen (AID 1259241); further: nearly all actives have a fitted effect of over 40% in size
Procedure, shortened: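 Cytotoxicity counter-screen: live-cell protease activity measured by fluorescence (30 min reagent step) in the same wells. Cells were VM7Luc4E2 with endogenous ER-alpha and ERE-driven luciferase, treated 22 hr at 37C alongside 0.1 nM 17beta-estradiol final.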

Measured: Potency

Sequence of Estrogen receptor (Homo sapiens) (P03372 whole entry, looked up): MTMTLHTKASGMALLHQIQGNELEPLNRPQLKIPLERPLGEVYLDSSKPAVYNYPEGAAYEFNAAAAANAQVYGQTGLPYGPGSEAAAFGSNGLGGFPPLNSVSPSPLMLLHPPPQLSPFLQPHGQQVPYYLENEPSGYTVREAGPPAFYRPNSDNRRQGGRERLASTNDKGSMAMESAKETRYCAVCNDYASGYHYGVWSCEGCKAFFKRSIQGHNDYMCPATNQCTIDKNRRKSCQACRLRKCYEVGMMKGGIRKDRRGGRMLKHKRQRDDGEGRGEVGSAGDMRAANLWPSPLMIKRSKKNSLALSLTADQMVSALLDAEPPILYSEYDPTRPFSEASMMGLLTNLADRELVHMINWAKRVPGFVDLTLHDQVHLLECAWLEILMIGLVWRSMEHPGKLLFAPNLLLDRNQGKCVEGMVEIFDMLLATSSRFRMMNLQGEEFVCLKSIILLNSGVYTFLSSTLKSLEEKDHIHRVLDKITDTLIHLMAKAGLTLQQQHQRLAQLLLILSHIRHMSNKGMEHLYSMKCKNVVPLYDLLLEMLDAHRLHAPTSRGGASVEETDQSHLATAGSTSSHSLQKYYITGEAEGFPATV

O=C(N[C@@H](c1ccccc1)[C@@H]1CCCCN1)c1cccc(C(F)(F)F)c1Cl
active: [4] 30.6 µM
inactive: [1] | [2] | [3]

Cc1nccn1-c1ccc(Sc2cccc(C3(C(N)=O)CCOCC3)c2)cc1
inactive: [1] | [3] | [4] | [6]
active: [5] 3.06 µM

CC(CCO)CCc1ccccc1 (stereo unspecified)
inactive: [1] | [7] | [5] | [2] | [3] | [4] | [6]

CC1(C)O[C@@H]2C[C@H]3[C@@H]4CCC5=CC(=O)C=C[C@]5(C)[C@H]4[C@@H](O)C[C@]3(C)[C@]2(C(=O)CO)O1
inactive: [1] | [5] | [8] | [2] | [3] | [4] | [6]

CC(Cl)C(Cl)Cl (stereo unspecified)
inactive: [1] | [7] | [5] | [2] | [3] | [4] | [6]

Cc1ccc(S)cc1
inactive: [1] | [7] | [5] | [2] | [3] | [4] | [6]

Fc1ccccc1[C@@H](F)COC1CCC(Nc2ncnc3[nH]ncc23)CC1 (stereo partly specified)
inactive: [1] | [4]

CC(=O)Nc1ccccc1C
inactive: [1] | [7] | [5] | [2] | [3] | [4] | [6]

CC(C)(C)C(=O)O
inactive: [1] | [7] | [2] | [3] | [4] | [6]

CC#N
inactive: [1] | [7] | [5] | [2] | [3] | [4] | [6]

O=C(CS)OCCOC(=O)CS
inactive: [1] | [7] | [3] | [4] | [6]
active: [2] 8.63 µM

CC(C)C(=O)O
inactive: [1] | [7] | [5] | [4] | [6]

NC(=O)N(O)[C@@H]1C=C[C@H](Oc2cccc(Oc3ccc(F)cc3)c2)C1
inactive: [7] | [3] | [4]

COc1cc2ncnc(Nc3ccc(F)c(Cl)c3)c2cc1OCCCN1CCOCC1
active: [4] 15 µM
inactive: [9] | [7] | [8] | [2]

CN1CCN(CCCN2c3ccccc3Sc3ccc(S(=O)(=O)N(C)C)cc32)CC1
inactive: [9] | [7] | [8] | [2] | [3]
active: [4] 11.9 µM

CO[C@@]12[C@H](COC(N)=O)C3=C(C(=O)C(C)=C(N)C3=O)N1C[C@@H]1N[C@@H]12
inactive: [1] | [7] | [8] | [3]

Nc1ccc(Cl)cc1[N+](=O)[O-]
inactive: [1] | [7] | [5] | [2] | [3] | [4] | [6]

Cc1occc1C(=O)Nc1ccc(C(=O)N2CCC(F)(F)/C(=C\C(=O)N3CCC(N4CCCCC4)CC3)c3ccccc32)cc1
inactive: [1] | [7] | [2]

CCOCCn1c(C2CCN(CCc3ccc(C(C)(C)C(=O)O)cc3)CC2)nc2ccccc21
inactive: [9] | [7] | [5] | [2] | [4] | [6]

OC/C(Br)=C(\Br)CO
inactive: [1] | [7] | [5] | [2] | [3] | [4]

CC(C)(C)C(=O)C(Oc1ccc(Cl)cc1)n1ccnc1 (stereo unspecified)
inactive: [1] | [5] | [8] | [2] | [3] | [4]

C=CC(C)(C)CC(=O)OC
inactive: [1] | [7] | [2] | [3] | [4] | [6]

Nc1ccc(S(=O)(=O)O)cc1
inactive: [1] | [7] | [5] | [2] | [3] | [4] | [6]

NC(=O)Nc1ccc(Cl)cc1
inactive: [9] | [5] | [3] | [4] | [6]

C=CC(C)(O)CCCC(C)CCCC(C)CCCC(C)C (stereo unspecified)
inactive: [1] | [7] | [5] | [2] | [3] | [4] | [6]

O=c1[nH]c2ccc(S(=O)CCN3CCC(Cc4ccc(F)cc4)CC3)cc2o1 (stereo unspecified)
inactive: [1] | [7] | [2] | [3] | [4] | [6]

CCOC(=O)N1CCC(n2c(=O)[nH]c3cc(Cl)ccc32)CC1
active: [5] 23.7 µM
inactive: [1] | [4] | [6]

OC(CCCN1CCCCC1)(c1ccccc1)c1ccccc1
inactive: [1] | [7] | [5] | [3] | [4]

CC(=O)Oc1ccc2c(c1)CC[C@@H]1[C@@H]2CC[C@]2(C)[C@@H](O)CC[C@@H]12
inactive: [1] | [8] | [2] | [3] | [4] | [6]

CN(C(=O)C(Cl)Cl)c1ccc(OC(=O)c2ccco2)cc1
inactive: [1] | [7] | [8] | [3] | [4] | [6]

CC[C@H](NC(=O)c1cc(F)ccc1NS(=O)(=O)c1cccc2cccnc12)c1ccccc1
inactive: [1] | [7] | [2] | [3] | [4] | [6]

CC1CC(=O)NN=C1c1ccc(NCC(C)(C)NCC(O)COc2cc(Cl)ccc2C#N)cc1 (stereo unspecified)
inactive: [1] | [7] | [5] | [2] | [4] | [6]

Cc1cc(C(=C2C=CC(=Nc3ccc(S(=O)(=O)O)cc3S(=O)(=O)O)C=C2)c2ccc(Nc3ccc(S(=O)(=O)O)cc3)cc2)ccc1N
inactive: [1] | [7] | [5] | [2] | [3] | [4]

From PubChem BioAssay (Tox21)
